Test results as given in the supplement of paper PMC10849652.
The full data set covers some 7,900 targets. This sample favours those with a hit. About 0.6% of all pairs of compound and target were hits. A number with no mark means an inactive call.

Molecular target: AAK1 (UniProt Q2M2I8)
Experiment: log2 fold change, soluble protein after heating vs DMSO (PISA); higher = thermal stabilisation; K562 cells, 10 uM, 30 min; active = over 0.2 and 3.5 SD of the protein, either way, in both replicates (recomputed)
Summary of the method: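 K562 cells at 2×10^6 cells/mL were given 10 μM compound for 30 min. Aliquots then went through 3 min of heating across 48°C-58°C, were pooled, and were extracted in PBS with 0.5% NP-40 at 4°C, and the supernatant after 21,000xg for 90 min was quantified by TMTpro 16plex LC-MS/MS with channel sums equalised. Thermal stability relative to control samples, from duplicates, is given as log2 fold change.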

Sequence of AAK1 (Q2M2I8 whole entry, looked up): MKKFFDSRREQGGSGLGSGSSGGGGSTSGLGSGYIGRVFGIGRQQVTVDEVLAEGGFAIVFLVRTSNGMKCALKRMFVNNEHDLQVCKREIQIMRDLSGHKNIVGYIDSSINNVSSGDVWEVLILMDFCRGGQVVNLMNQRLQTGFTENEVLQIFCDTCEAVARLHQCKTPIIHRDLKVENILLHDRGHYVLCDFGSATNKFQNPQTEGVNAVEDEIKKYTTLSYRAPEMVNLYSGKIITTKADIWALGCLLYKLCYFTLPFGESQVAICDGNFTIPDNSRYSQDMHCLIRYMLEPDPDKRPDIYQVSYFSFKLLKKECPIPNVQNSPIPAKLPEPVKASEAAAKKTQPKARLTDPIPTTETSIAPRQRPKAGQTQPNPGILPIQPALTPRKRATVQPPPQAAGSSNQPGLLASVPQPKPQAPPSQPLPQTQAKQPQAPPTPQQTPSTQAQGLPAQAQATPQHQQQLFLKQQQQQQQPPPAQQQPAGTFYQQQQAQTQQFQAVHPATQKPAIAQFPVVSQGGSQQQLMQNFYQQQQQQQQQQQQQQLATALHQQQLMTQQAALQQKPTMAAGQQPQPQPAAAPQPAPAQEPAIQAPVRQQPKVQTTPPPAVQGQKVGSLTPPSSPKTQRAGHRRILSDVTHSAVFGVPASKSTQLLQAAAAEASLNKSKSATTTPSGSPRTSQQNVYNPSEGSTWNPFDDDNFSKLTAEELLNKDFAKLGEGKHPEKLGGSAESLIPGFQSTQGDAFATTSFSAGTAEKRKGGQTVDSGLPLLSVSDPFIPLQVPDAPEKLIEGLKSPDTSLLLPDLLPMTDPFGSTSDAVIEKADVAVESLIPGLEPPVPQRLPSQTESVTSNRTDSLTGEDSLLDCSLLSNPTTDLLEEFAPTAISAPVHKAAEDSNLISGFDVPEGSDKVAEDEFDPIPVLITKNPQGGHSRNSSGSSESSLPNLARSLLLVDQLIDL

| Compound | log2 fold change |
| --- | --- |
| O=C(Nc1cccc(Nc2ncc(Br)c(NCCc3cnc[nH]3)n2)c1)N1CCCC1 | 0.265 |
| Oc1cc(-c2nc(-c3ccccc3)[nH]c2-c2ccncc2)ccc1Cl | 0.073 |
| CC(=O)c1cnc2ccc(-c3cc(Cl)c(O)c(Cl)c3)nc2c1N[C@H]1CC[C@H](CN(C)C)CC1 | 0.366 |
| C#Cc1cccc(Nc2ncnc3cc(OCCOC)c(OCCOC)cc23)c1 [erlotinib] | -0.028 |
| C[C@@H](Oc1cc(-c2cnn(C3CCNCC3)c2)cnc1N)c1c(Cl)ccc(F)c1Cl [crizotinib] | 0.169 |
| C[C@@H]1COCCN1c1cc(C2(S(C)(=O)=O)CC2)nc(-c2cccc3[nH]ccc23)n1 | 0.028 |
| CC[C@@H]1C(=O)N(C)c2cnc(Nc3ccc(C(=O)NC4CCN(C)CC4)cc3OC)nc2N1C1CCCC1 | 0.078 |
| CCCS(=O)(=O)Nc1ccc(F)c(C(=O)c2c[nH]c3ncc(-c4ccc(Cl)cc4)cc23)c1F [vemurafenib] | 0.147 |
| Cn1c2cc(S(C)=O)sc2c2cnn(Cc3cccc(N)c3)c(=O)c21 (stereo not given) | -0.108 |
| Nc1ccccc1NC(=O)c1ccc(CNC(=O)OCc2cccnc2)cc1 [entinostat] | -0.015 |
| NC1(Cc2ccc(Cl)cc2)CCN(c2ncnc3[nH]ccc23)CC1 | -0.085 |
| CS(=O)(=O)N1CCN(Cc2cc3nc(-c4cccc5[nH]ncc45)nc(N4CCOCC4)c3s2)CC1 [pictilisib] | 0.087 |
| COC(=O)N[C@@H](C)CNc1nccc(-c2cn(C(C)C)nc2-c2cc(Cl)cc(NS(C)(=O)=O)c2F)n1 [encorafenib] | -0.047 |
| CC(C)(C)Cn1c(N)nc2ccc(-c3[nH]c(C(C)(C)C)nc3-c3ccc(F)cc3)nc21 [ralimetinib] | 0.04 |
| Cc1cc(Nc2cc(CN3CCOCC3)c3nc(C)c(Cc4ccc(Cl)cc4F)n3n2)n[nH]1 [gandotinib] | 0.091 |
| c1cn2cc(-c3ccc4cn[nH]c4c3)nc(Nc3ccc(N4CCOCC4)cc3)c2n1 [entospletinib] | 0.132 |
| CC(C)(O)CC(=O)NCCn1ccc2ncnc(Nc3ccc(Oc4cccc(C(F)(F)F)c4)c(Cl)c3)c21 | 0 |
| O=C1NC(=O)C(c2cnc3ccccn23)=C1c1cn2c3c(cc(F)cc13)CN(C(=O)N1CCCCC1)CC2 | 0.238 |
| CC1=C(C(=O)Nc2cc3cn[nH]c3cc2F)C(c2ccc(C(F)(F)F)cc2)CC(=O)N1 (stereo not given) | -0.055 |
| CNc1nc(-c2ccc3c(N)n[nH]c3c2)cc(N2C[C@@H](C(=O)NC3CCCCC3)CC[C@H]2C)n1 | 0.252 |
| NC(=O)Nc1cc(-c2cccc(F)c2)sc1C(=O)N[C@H]1CCCNC1 | 0.28 |
| CON(C)C(=O)N1N=C(c2cc(F)ccc2F)S[C@@]1(CCCN)c1ccccc1 [filanesib] | -0.108 |
| O=C(CCCCCCC(=O)Nc1ccccc1)NO [vorinostat] | 0.074 |
| COc1ccc(Cn2ccc3ccc(C(=O)NO)cc32)cc1 | 0.048 |
| Cc1ccc(NC(=O)c2ccc(CN3CC[C@H](N(C)C)C3)c(C(F)(F)F)c2)cc1Nc1nccc(-c2cncnc2)n1 [bafetinib] | -0.016 |
| CCN(CCCOc1ccc2c(Nc3cc(CC(=O)Nc4cccc(F)c4)[nH]n3)ncnc2c1)CCOP(=O)(O)O [barasertib] | -0.034 |
| CN1CCc2c(c3ccccc3n2Cc2ccc(C(=O)NO)cc2)C1 [Tubastatin A] | 0.003 |
| C=CC(=O)N1CCC[C@@H](n2nc(-c3ccc(Oc4ccccc4)cc3)c3c(N)ncnc32)C1 [ibrutinib] | 0.051 |
| Cc1cn(-c2cc(NC(=O)c3ccc(C)c(Nc4nccc(-c5cccnc5)n4)c3)cc(C(F)(F)F)c2)cn1 [nilotinib] | 0.027 |
| O=C(CCCCCCNC(=O)c1cnc(N(c2ccccc2)c2ccccc2Cl)nc1)NO [citarinostat] | -0.015 |
